# Screening results deposited in PubChem BioAssay by National Center for Advancing Translational Sciences (NCATS).
# Compounds with a hit are over-represented: about 11% of the library has one in this group of screens.
# L3MBTL1 inh: inhibitors of human L3MBTL1; Potency, µM (top dose mostly 57.1 µM), without a hit: top-dose activity, negative = inhibition, actives largely listed as inhibitors; 0.66% of 230,000 active; AID 485360; AlphaScreen L3MBTL1–H3K9me1 peptide binding; note: % is set by controls: 0 for no effect and ±100 for the full control effect; nearly all actives have a fitted effect of over 60% in size
# Target sequence (Q9Y468 whole entry, looked up): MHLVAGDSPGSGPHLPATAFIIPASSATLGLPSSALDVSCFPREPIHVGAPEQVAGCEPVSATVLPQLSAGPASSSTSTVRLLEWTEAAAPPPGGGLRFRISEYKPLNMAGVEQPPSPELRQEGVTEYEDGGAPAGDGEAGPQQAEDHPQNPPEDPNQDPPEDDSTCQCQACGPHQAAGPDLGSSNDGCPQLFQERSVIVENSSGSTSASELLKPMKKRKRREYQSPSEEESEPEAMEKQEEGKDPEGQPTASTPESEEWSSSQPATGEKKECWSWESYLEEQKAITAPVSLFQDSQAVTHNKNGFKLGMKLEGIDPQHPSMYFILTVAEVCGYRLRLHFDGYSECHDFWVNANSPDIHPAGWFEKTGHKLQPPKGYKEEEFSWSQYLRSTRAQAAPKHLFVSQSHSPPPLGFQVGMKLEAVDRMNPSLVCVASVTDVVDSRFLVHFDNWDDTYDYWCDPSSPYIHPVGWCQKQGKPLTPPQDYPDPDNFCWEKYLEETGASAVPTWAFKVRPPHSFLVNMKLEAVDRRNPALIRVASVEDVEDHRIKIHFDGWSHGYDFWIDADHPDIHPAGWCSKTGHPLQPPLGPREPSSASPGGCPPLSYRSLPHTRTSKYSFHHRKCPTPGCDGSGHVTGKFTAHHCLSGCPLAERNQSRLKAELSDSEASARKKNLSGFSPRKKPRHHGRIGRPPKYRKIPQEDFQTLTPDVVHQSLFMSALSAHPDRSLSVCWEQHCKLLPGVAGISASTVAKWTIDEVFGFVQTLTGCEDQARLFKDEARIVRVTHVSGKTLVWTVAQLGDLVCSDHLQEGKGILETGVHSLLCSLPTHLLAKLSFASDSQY
#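 AlphaScreen assay: L3MBTL1 (50 nM final) was preincubated 30 min at room temperature with biotinylated H3(1-15)K9me1 peptide (75 nM final), then 30 min with library compounds; streptavidin donor and nickel chelate acceptor beads (10 ug/mL final) added, 30 min dark.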
# HP1b binding inh: blocks HP1-beta chromodomain binding to methylated histone tails. 0.56% of 390,000 active. AlphaScreen HP1-beta / biotin-H3K9me3 peptide binding. Potency, µM (series often up to 114 µM), for inactives: at the highest dose activity change, negative = inhibition, usual class: inhibitors. AID 540317. P83916; note: nearly all actives have a fitted effect of over 70% in size
#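 Compound inhibition of the preformed complex between 50 nM HP1-beta and 50 nM biotinylated H3K9me3 peptide was read by AlphaScreen. Buffer was PBS pH 7.4 with 0.01% Tween-20. Incubations ran 30 min at room temperature, with 10 ug/mL donor/acceptor beads.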
# BAZ2B inh: BAZ2B (human) inhibition. Q9UIF8. AlphaScreen BAZ2B-H3K14Ac peptide displacement. Potency, µM (doses to about 114 µM), for inactives: at the highest dose activity change, negative = inhibition, usual class: inhibitors. 4.4% of 360,000 active. AID 504333; note: % is set by controls: 0 for no effect and ±100 for the full control effect; nearly all actives have a fitted effect of over 60% in size
#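 AlphaScreen displacement: compounds (up to 110uM) incubated 30 min at room temperature with a preformed 50 nM BAZ2B/50 nM biotinylated H3K14Ac peptide complex in PBS pH 7.4 with Tween-20. Donor and acceptor beads at 10 ug/mL final added, 20 min light-protected before reading.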
# JMJD2A Tudor: inhibitors of human JMJD2A Tudor domain | O75164 | AlphaScreen JMJD2A-Tudor / H3K4me3 peptide binding | Potency, µM (highest dose often 114 µM), for inactives: top-dose activity change, negative = inhibition, usual class: inhibitors | 4.4% of 390,000 active | AID 504339; note: % is set by controls: 0 for no effect and ±100 for the full control effect; nearly all actives have a fitted effect of over 50% in size
# G9a block: G9a (human) methyltransferase inhibition | Q96KQ7 | G9a H3K9 monomethylation, AlphaScreen, 2 h | Potency, µM (titrated, usually from 102 µM), for the others: at the top dose activity, negative = inhibition, most hits filed as inhibitors | 8.8% of 350,000 active; note: % is set by controls: 0 for no effect and ±100 for the full control effect; nearly all actives have a fitted effect of over 75% in size
#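 G9a (20 nM) was preincubated 15 min with compound, then reacted 2 h at room temperature with 500 nM biotin-H3K9 peptide and 20 µM SAM. Monomethyl-H3K9 detected by AlphaScreen using anti-H3K9me1 antibody.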
# Starred values were filed as active, the others as inactive; ? = inconclusive; nt = no result given; [ ] = another dose, or the depositor's remark. Calls come from the whole dose curve; as a rule, active = well fitted inhibition curve with a large enough effect; inconclusive = small, poorly fitted or top-dose-only effect; inactive = no such curve, though single readings can be large or run the other way. Potency is the fitted concentration of half-maximal effect.
SMILES,L3MBTL1 inh,HP1b binding inh,BAZ2B inh,JMJD2A Tudor,G9a block
CN(Cc1ccccc1)C(=O)C1CCN(S(=O)(=O)Cc2ccccc2)CC1,nt,29%,-3%,-25%,-5%[59 µM]
CC(c1ccccc1)n1c(-c2ccccc2F)n[nH]c1=S (stereo not given),-3%,20%,-2%,22µM*,nt
CC1CCN(C(=O)CCN2C(=O)/C(=C/c3cccs3)SC2=S)CC1,nt,?,?,28µM*,32µM*
COc1ccc(NC(=O)c2ccc3nc[nH]c3c2)c(OC)c1,-19%,24%,?,-15%,19%
CCCCCCc1c(C)c2ccc(OCC(=O)N[C@@H](Cc3ccccc3)C(=O)O)cc2oc1=O,nt,4%,?,?,20%[12.7 µM]
CCOc1ccc(N=C(NN)c2ccc3ccccc3n2)cc1,-23%,-1%[57 µM],40µM*,50µM*,13µM*
CCOc1ccccc1N(C)C(=O)c1cc(S(=O)(=O)NCc2ccc(C)cc2)ccc1F,nt,0%,-2%,-13%,-12%[59 µM]
Nc1ccccc1Nc1cc(-c2ccccc2)nn1-c1ccccc1,?,?,35µM*,32µM*,32µM*
Cn1cccc1/C=C1/SC(=S)N(CC(=O)O)C1=O,nt,9%,-33%,-24%,50µM*
CCOC(=O)c1cc(-c2ccccc2)n(CCC(=O)NCc2ccccc2Cl)c1C,nt,-7%,-9%,-22%,-22%[59 µM]
CC(Oc1cccc(Cl)c1)C(=O)Nc1nc(-c2ccccn2)cs1 (stereo not given),-11%,51%,56µM*,50µM*,32µM*
Cc1cc(C)n(CCCNC(=O)c2ccc(C)c(S(=O)(=O)N3CCOCC3)c2)n1,2%,24%,-4%,?,11%[0.501 µM]
c1cncc(-c2nnc(-c3ccco3)o2)c1,8%,22%,-5%,-6%,-30%
Cc1cc2c(NC(=O)Nc3ccc(F)cc3)cccc2nn1,-2%,42%,-18%,-1%,50µM*
CC(=O)Nc1ccc(NC(=O)c2cc(S(=O)(=O)N3CCCCC3)ccc2N2CCOCC2)cc1,nt,23%,nt,2%,nt
COCCNC(=S)Nc1ccc2nc(N3CCN(C)CC3)cc(C)c2c1,nt,15%,-17%,-23%,?
COc1ccc2nc3sc(C(=O)Nc4cc(Cl)c(OC)cc4OC)cc3cc2c1,nt,8%,?,-27%,?
COc1cc(/C=C(\C#N)c2nc3ccccc3o2)ccc1O,-29%,-9%,45µM*,?,nt
CCn1c(CNS(=O)(=O)c2ccc(Br)cc2)nnc1SC,nt,36%,-15%,-12%,60%
CCCCNC(=O)CC(NS(=O)(=O)c1ccc(C)cc1)c1ccco1 (stereo not given),-3%,46%,-3%,-14%,3%
COCCCNCC(O)COc1ccccc1F (stereo not given),nt,?,11%,1.3µM*,60%
O=C1c2[nH]nc(-c3ccccc3O)c2C(c2ccccc2F)N1Cc1ccncc1 (stereo not given),nt,9%,-3%,-34%,0%[59 µM]
COc1ccc(-c2nc(S(=O)(=O)c3ccccc3)c(N3CCOCC3)o2)cc1,10%,-1%,-29%,79µM*,?
CCOC(=O)c1c(NC(=O)CSc2cn(CCNC(=O)c3ccc(OC)c(OC)c3)c3ccccc23)sc2c1CCC2,nt,7%,-30%,-33%,2%[59 µM]
COc1ccc(N(C(=O)c2ccccc2)S(=O)(=O)c2ccc3c(c2)n(C)c(=O)n3C)cc1,nt,7%,-36%,-26%,0%[59 µM]
Cc1ccc(-c2nn(-c3cccc([N+](=O)[O-])c3)c3c2cnc2ccc(F)cc23)cc1,nt,35%,-4%,-25%,0%[59 µM]
COc1ccccc1NC(=O)C1=C(C)Nc2nc(SCc3ccccc3F)nn2C1c1cccnc1 (stereo not given),nt,16%,-29%,-10%,-12%[59 µM]
CCN(CC)c1cc(Cl)c2nonc2c1N,?,?,?,?,32µM*
